According to PubChem BioAssay AID1654 (Sanford-Burnham Center for Chemical Genomics, 2009):
Out of some 290,000 compounds screened, about 1,500 (0.52%) were called active. No stated cut-off is given here; in the data, active means inhibition above about 50%; inactive means the rest. What follows is part of a selection rich in actives, with near analogues and random picks from the rest.

Each compound was assayed against Dual specificity protein phosphatase 3 (Homo sapiens) (UniProt P51452) (assay: inhibition of human DUSP3 activity – biochemical, absorbance, uHTS, primary screen (AID 1654)). Conditions: recombinant VHR phosphatase, pNPP absorbance, at 13.3 µM, stronger effect = higher value.
Dual specificity protein phosphatase 3 (Homo sapiens), sequence (P51452 whole entry, looked up): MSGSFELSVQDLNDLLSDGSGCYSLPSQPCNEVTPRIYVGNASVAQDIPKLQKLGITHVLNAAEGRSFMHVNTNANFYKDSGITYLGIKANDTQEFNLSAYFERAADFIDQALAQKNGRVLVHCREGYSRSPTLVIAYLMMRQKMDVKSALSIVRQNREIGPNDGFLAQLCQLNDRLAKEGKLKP

Compound | inhibition
COc1ccc(S(=O)(=O)N2CCC(C(=O)N3CCc4ccccc4C3)CC2)cc1OC | 11.7% (inactive)
COc1ccccc1OCCNC(=O)CCNC(=O)c1ccccc1Cl | -2.5% (inactive)
O=C(c1ccc(Cl)cc1)n1cnc2ccccc21 | 4.1% (inactive)
CCn1c(=O)c(=O)n(CC)c2cc(S(=O)(=O)N3CCc4ccccc43)ccc21 | 50.3% (active)
Nc1nonc1-n1nnc(C(=O)N/N=C\c2ccncc2)c1CN1CCCCC1 | 13% (inactive)
Cc1cccc(C(=O)N2CCCC(Nc3ccc(C(C)C)cc3)C2)n1 (stereo not given) | 10.8% (inactive)
Cc1ccc(S(=O)(=O)NCC2CCC(C(=O)N3CCOCC3)CC2)cc1 (stereo not given) | 52% (active)
O=C(Nc1nccs1)C1CCCN1S(=O)(=O)c1cccc2cccnc12 (stereo not given) | 56.5% (active)
COc1ccc(OC)c(CNC(=O)Cn2nc(C)c3c(C)n(-c4ccc(C)cc4)nc3c2=O)c1 | -9% (inactive)
O=C(C(NS(=O)(=O)c1cccc2nsnc12)c1ccccc1)N1CCN(c2ccccn2)CC1 (stereo not given) | 52.7% (active)
O=C(COC(=O)C1CC2C=CC1C2)Nc1ccccc1 (stereo not given) | -9.6% (inactive)
CCCCCn1c(=O)[nH]c2cc(C(=O)NCCCN3CCCCC3C)ccc2c1=O (stereo not given) | 22.4% (inactive)
O=c1[nH]cnc2c1c(-c1ccccc1)cn2-c1ccc(F)cc1 | -6.9% (inactive)
N#Cc1ccccc1CN1C(=O)S/C(=C/c2cccn2-c2cccc(C(=O)O)c2)C1=O | 50.3% (active)
CN(CC(=O)Nc1ccc(F)cc1)C(=O)c1ccc(-c2ccc(Cl)cc2)o1 | 16.7% (inactive)
Cc1cccc2nc(CNc3ccc(F)cc3)cn12 | -14.9% (inactive)
COC(=O)c1c(NC(=O)COc2ccc(Cl)cc2Cl)sc2c1CC(C)(C)NC2(C)C | 7.7% (inactive)
CCOC(=O)c1ccc2[nH]c3c(c2c1)CCCC3NC=O (stereo not given) | 5.2% (inactive)
O=C1/C(=C/c2ccc(F)cc2)SC(=S)N1CCCC(=O)N1CCCCC1CCO (stereo not given) | 42.6% (inactive)
CC1CCCCC1NC(=O)C1CCCN1S(=O)(=O)c1cccc2nsnc12 (stereo not given) | 16.6% (inactive)
Cc1ccc(-n2[nH]c(C)c(/C=N/N3C(=O)c4cccc5cccc(c45)C3=O)c2=O)cc1 | 20.9% (inactive)
CCOc1ccc(-c2noc(CCC(=O)NC3CCCC3)n2)cc1OC | 27.7% (inactive)
COc1ccc(NC2CCCN(C(=O)c3ccncc3)C2)cc1 (stereo not given) | 54.2% (active)
CSc1ccccc1-c1nnc(-c2ccc(Cl)cc2)o1 | 25.3% (inactive)
Cc1sc2ncn(CC(=O)NCCN(C)C)c(=O)c2c1S(=O)(=O)N1CCC(C)CC1 | 5.1% (inactive)
